Calls of active or inactive are those of the source. How the source made its calls: active means hit-call score of the fitted dose curve at least 0.9, where 1 is the maximum; inactive means score below 0.9.

The nature of assay [1]: CEETOX_H295R_PROG: CeeTox H295R High-throughput Steroidogenesis Assay for Progesterone (PROG) (AID 2283442).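 Further: human H295R adrenal cells primed with 10 µM forskolin before dosing; progesterone secreted into medium by H295R cells measured by HPLC-MS/MS.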 The following applies: actives raise or lower the signal. The gist of the method:
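Steps: seed H295R cells and let them adhere overnight; prime 48 h with 10 uM forskolin; dose with compound in DMSO at 0.1% final for 48 h; extract medium steroids with MTBE; measure progesterone by LC-MS/MS. MTT viability was run in the same wells.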

Read-out in assay [2]: Fatty acid synthase (Homo sapiens) (UniProt P49327)
Description: LTEA_HepaRG_FASN: Life Technologies and Expression Analysis (LTEA) Assay for Fatty Acid Synthase (FASN) using HepaRG (AID 2283448). The following applies: mRNA level, 48 h; actives raise or lower the signal. Summed up: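 Cells were plated, cultured 48 h, switched to serum-free induction medium, then dosed in duplicate (max 100 uM, half-log dilutions, 0.5% DMSO) for 48 h. RNA was then isolated and FASN quantified by qRT-PCR.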

Read-out in assay [3]: Cyclin D2 (CCND2), CCND2 (gene 894)
In words: LTEA_HepaRG_CCND2: Life Technologies and Expression Analysis (LTEA) Assay for Cyclin D2 (CCND2) using HepaRG (AID 2283449). The note with it: mRNA level, 48 h; actives raise or lower the signal. Summed up:
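CCND2 transcript levels, quantified by qRT-PCR and normalised to three housekeeping genes, were fitted bidirectionally against 0.5% DMSO. HepaRG cultures were dosed 48 h in duplicate with an 8-point half-log series up to 100 uM.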

Read-out in assay [4]: Cyclin Dependent Kinase Inhibitor 1A (CDKN1A), CDKN1A (gene 1026)
In words: LTEA_HepaRG_CDKN1A: Life Technologies and Expression Analysis (LTEA) Assay for Cyclin Dependent Kinase Inhibitor 1A (CDKN1A) using HepaRG (AID 2283450). The following applies: mRNA level, 48 h; actives raise or lower the signal. The gist of the method: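 Read-out is CDKN1A mRNA by TaqMan qRT-PCR, normalized to three housekeeping genes and fitted in both directions against the DMSO baseline. Human HepaRG cells were treated 48 h with test chemicals up to 100 uM in half-log steps, 0.5% DMSO.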

Read-out in assay [5]: Cyclin D1 (CCND1), CCND1 (gene 595)
Description: LTEA_HepaRG_CCND1: Life Technologies and Expression Analysis (LTEA) Assay for Cyclin D1 (CCND1) using HepaRG (AID 2283451). The following applies: mRNA level, 48 h; actives raise or lower the signal. Summed up:
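HepaRG plated 48 h, medium switched to serum-free induction medium, chemicals added in duplicate (top 100 uM, half-log steps, 0.5% DMSO) for 48 h, cells lysed, RNA measured by TaqMan qRT-PCR.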

Read-out in assay [6]: catalase (CAT), CAT (gene 847)
In words: LTEA_HepaRG_CAT: Life Technologies and Expression Analysis (LTEA) Assay for catalase (CAT) using HepaRG (AID 2283452). The note with it: mRNA level, 48 h; actives raise or lower the signal. The gist of the method: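 Expression of CAT was quantified by TaqMan qRT-PCR with ACTB/GAPDH/POLR2A normalization after 48 h chemical exposure of HepaRG. Eight-point half-log series, top 100 uM, in 0.5% DMSO; gain or loss fitted against vehicle.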

Read-out in assay [7]: flavin-containing dimethylaniline monooxygenases 3 (FMO3), FMO3 (gene 2328)
In words: LTEA_HepaRG_FMO3: Life Technologies and Expression Analysis (LTEA) Assay for flavin-containing dimethylaniline monooxygenases 3 (FMO3) using HepaRG (AID 2283453). The following applies: mRNA level, 48 h; actives raise or lower the signal. The gist of the method: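 FMO3 transcript quantified by TaqMan qRT-PCR against three housekeeping genes after 48 h chemical exposure of HepaRG cells. Eight-point half-log series, top 100 uM, 0.5% DMSO vehicle; phenobarbital 1mM induction control; up- or down-regulation fitted.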

Read-out in assay [8]: Cytochrome P450 (CYP1A1), CYP1A1 (gene 1543)
In words: LTEA_HepaRG_CYP1A1: Life Technologies and Expression Analysis (LTEA) Assay for Cytochrome P450 (CYP1A1) using HepaRG (AID 2283454). The following applies: mRNA level, 48 h; actives raise or lower the signal. The gist of the method: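 HepaRG, 48 h post-plating switched to serum-free induction medium; 8-pt conc-response (top 100 uM, half-log, 0.5% DMSO), duplicates, 48 h. Lysis in RLT, TaqMan qRT-PCR for CYP1A1; gain or loss vs DMSO.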

Read-out in assay [9]: CFLAR gene, CFLAR (gene 8837)
In words: LTEA_HepaRG_CFLAR: Life Technologies and Expression Analysis (LTEA) Assay for CFLAR gene using HepaRG (AID 2283455). The following applies: mRNA level, 48 h; actives raise or lower the signal. Summed up: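 Transcript level by qRT-PCR (normalized to ACTB, GAPDH and POLR2A) after 48 h chemical exposure of HepaRG cells, top concentration 100 uM with half-log steps, 0.5% DMSO vehicle, duplicates; fitted bidirectionally against DMSO baseline.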

Read-out in assay [10]: Forkhead box O1 (FOXO1), FOXO1 (gene 2308)
In words: LTEA_HepaRG_FOXO1: Life Technologies and Expression Analysis (LTEA) Assay for Forkhead box O1 (FOXO1) using HepaRG (AID 2283456). The note with it: mRNA level, 48 h; actives raise or lower the signal. Summed up: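 FOXO1 transcript quantified by qRT-PCR after 48 h chemical exposure (top 100 uM, half-log steps, 0.5% DMSO) of HepaRG cells, housekeeping-normalized (ACTB/GAPDH/POLR2A). Changes fitted in both directions relative to vehicle.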

Read-out in assay [11]: growth arrest and DNA damage 45 (GADD45A), GADD45A (gene 1647)
Description: LTEA_HepaRG_GADD45A: Life Technologies and Expression Analysis (LTEA) Assay for growth arrest and DNA damage 45 (GADD45A) using HepaRG (AID 2283458). The note with it: mRNA level, 48 h; actives raise or lower the signal. The gist of the method: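 Transcript induction or loss, quantified by TaqMan qRT-PCR against three housekeeping genes, is the read-out. HepaRG cells received chemicals for 48 h across eight half-log concentrations from 100 uM in 0.5% DMSO; gain and loss fitted relative to DMSO.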

Read-out in assay [12]: Forkhead box O3 (FOXO3), FOXO3 (gene 2309)
Description: LTEA_HepaRG_FOXO3: Life Technologies and Expression Analysis (LTEA) Assay for Forkhead box O3 (FOXO3) using HepaRG (AID 2283459). The note with it: mRNA level, 48 h; actives raise or lower the signal. The gist of the method: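 FOXO3 transcript measured by qRT-PCR (normalized to ACTB, GAPDH, POLR2A) after 48 h exposure of HepaRG cells in serum-free induction medium. Duplicates, eight half-log concentrations up to 100 uM, 0.5% DMSO; gain or loss fitted against DMSO.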

Read-out in assay [13]: ABC Transporter (ABCB1), ABCB1 (gene 5243)
Description: LTEA_HepaRG_ABCB1: Life Technologies and Expression Analysis (LTEA) Assay for ABC Transporter (ABCB1) using HepaRG (AID 2283460). The following applies: mRNA level, 48 h; actives raise or lower the signal. The gist of the method:
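ABCB1 transcript level measured by TaqMan qRT-PCR against three housekeeping genes after 48 h chemical exposure of differentiated HepaRG cells. Top concentration 100 uM, half-log steps, eight points, 0.5% DMSO vehicle; bidirectional fit relative to DMSO.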

Read-out in assay [14]: growth arrest and DNA damage 45 (GADD45B), GADD45B (gene 4616)
In words: LTEA_HepaRG_GADD45B: Life Technologies and Expression Analysis (LTEA) Assay for growth arrest and DNA damage 45 (GADD45B) using HepaRG (AID 2283461). The note with it: mRNA level, 48 h; actives raise or lower the signal. Summed up: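 HepaRG, ~100,000 cells/well, 48 h plating; serum-free induction medium; cpd 100 uM top, half-log x8, 0.5% DMSO, duplicate, 48 h; lysis in RLT, RNA isolation, qRT-PCR; norm ACTB/GAPDH/POLR2A; bidirectional fit vs DMSO.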

Read-out in assay [15]: ABC Transporter (ABCC3), ABCC3 (gene 8714)
Description: LTEA_HepaRG_ABCC3: Life Technologies and Expression Analysis (LTEA) Assay for ABC Transporter (ABCC3) using HepaRG (AID 2283462). The following applies: mRNA level, 48 h; actives raise or lower the signal. The gist of the method: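 Human HepaRG, 48 h dosing, 8-pt half-log series from 100 uM, 0.5% DMSO vehicle, duplicates. ABCC3 mRNA by TaqMan qRT-PCR, housekeeping-normalized; bidirectional curve fit vs DMSO.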

Read-out in assay [16]: ABC Transporter (ABCB11), ABCB11 (gene 8647)
Description: LTEA_HepaRG_ABCB11: Life Technologies and Expression Analysis (LTEA) Assay for ABC Transporter (ABCB11) using HepaRG (AID 2283463). The note with it: mRNA level, 48 h; actives raise or lower the signal. The gist of the method:
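ABCB11 transcript levels quantified by TaqMan qRT-PCR against three housekeeping genes after 48 h chemical exposure of HepaRG cultures. Concentrations up to 100 uM in half-log steps, 0.5% DMSO vehicle; both induction and suppression scored.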

Read-out in assay [17]: Broad substrate specificity ATP-binding cassette transporter ABCG2 (Homo sapiens) (UniProt Q9UNQ0)
In words: LTEA_HepaRG_ABCG2: Life Technologies and Expression Analysis (LTEA) Assay for ABC Transporter (ABCG2) using HepaRG (AID 2283465). The note with it: mRNA level, 48 h; actives raise or lower the signal. Summed up: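 ABCG2 transcript was quantified by TaqMan qRT-PCR against three housekeeping genes in HepaRG cells. Cells were treated in duplicate for 48 h across an 8-point half-log series up to 100 uM, with 0.5% DMSO vehicle. Gain or loss versus DMSO was fit.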

Read-out in assay [18]: Tumor necrosis factor receptor superfamily member 6 (Homo sapiens) (UniProt P25445)
In words: LTEA_HepaRG_FAS: Life Technologies and Expression Analysis (LTEA) Assay for Fas cell surface death receptor (FAS) using HepaRG (AID 2283447). The following applies: mRNA level, 48 h; actives raise or lower the signal. Summed up: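 FAS transcript level was measured by TaqMan qRT-PCR against three housekeeping genes after 48 h chemical exposure. Cells were HepaRG, 0.5% DMSO vehicle, with a top concentration of 100 uM and half-log dilutions over eight points, in duplicate.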

Read-out in assay [19]: ABC Transporter (ABCC2), ABCC2 (gene 1244)
Description: LTEA_HepaRG_ABCC2: Life Technologies and Expression Analysis (LTEA) Assay for ABC Transporter (ABCC2) using HepaRG (AID 2283464). The note with it: mRNA level, 48 h; actives raise or lower the signal. Summed up: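 HepaRG, 48 h post-plating; serum-free induction medium; cpd 8-pt, 100 uM top, half-log, 0.5% DMSO, duplicate, 48 h. Readout: ABCC2 mRNA by qRT-PCR, norm. ACTB/GAPDH/POLR2A. Bidirectional fit vs DMSO baseline.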

Fatty acid synthase (Homo sapiens), sequence (P49327 whole entry, looked up): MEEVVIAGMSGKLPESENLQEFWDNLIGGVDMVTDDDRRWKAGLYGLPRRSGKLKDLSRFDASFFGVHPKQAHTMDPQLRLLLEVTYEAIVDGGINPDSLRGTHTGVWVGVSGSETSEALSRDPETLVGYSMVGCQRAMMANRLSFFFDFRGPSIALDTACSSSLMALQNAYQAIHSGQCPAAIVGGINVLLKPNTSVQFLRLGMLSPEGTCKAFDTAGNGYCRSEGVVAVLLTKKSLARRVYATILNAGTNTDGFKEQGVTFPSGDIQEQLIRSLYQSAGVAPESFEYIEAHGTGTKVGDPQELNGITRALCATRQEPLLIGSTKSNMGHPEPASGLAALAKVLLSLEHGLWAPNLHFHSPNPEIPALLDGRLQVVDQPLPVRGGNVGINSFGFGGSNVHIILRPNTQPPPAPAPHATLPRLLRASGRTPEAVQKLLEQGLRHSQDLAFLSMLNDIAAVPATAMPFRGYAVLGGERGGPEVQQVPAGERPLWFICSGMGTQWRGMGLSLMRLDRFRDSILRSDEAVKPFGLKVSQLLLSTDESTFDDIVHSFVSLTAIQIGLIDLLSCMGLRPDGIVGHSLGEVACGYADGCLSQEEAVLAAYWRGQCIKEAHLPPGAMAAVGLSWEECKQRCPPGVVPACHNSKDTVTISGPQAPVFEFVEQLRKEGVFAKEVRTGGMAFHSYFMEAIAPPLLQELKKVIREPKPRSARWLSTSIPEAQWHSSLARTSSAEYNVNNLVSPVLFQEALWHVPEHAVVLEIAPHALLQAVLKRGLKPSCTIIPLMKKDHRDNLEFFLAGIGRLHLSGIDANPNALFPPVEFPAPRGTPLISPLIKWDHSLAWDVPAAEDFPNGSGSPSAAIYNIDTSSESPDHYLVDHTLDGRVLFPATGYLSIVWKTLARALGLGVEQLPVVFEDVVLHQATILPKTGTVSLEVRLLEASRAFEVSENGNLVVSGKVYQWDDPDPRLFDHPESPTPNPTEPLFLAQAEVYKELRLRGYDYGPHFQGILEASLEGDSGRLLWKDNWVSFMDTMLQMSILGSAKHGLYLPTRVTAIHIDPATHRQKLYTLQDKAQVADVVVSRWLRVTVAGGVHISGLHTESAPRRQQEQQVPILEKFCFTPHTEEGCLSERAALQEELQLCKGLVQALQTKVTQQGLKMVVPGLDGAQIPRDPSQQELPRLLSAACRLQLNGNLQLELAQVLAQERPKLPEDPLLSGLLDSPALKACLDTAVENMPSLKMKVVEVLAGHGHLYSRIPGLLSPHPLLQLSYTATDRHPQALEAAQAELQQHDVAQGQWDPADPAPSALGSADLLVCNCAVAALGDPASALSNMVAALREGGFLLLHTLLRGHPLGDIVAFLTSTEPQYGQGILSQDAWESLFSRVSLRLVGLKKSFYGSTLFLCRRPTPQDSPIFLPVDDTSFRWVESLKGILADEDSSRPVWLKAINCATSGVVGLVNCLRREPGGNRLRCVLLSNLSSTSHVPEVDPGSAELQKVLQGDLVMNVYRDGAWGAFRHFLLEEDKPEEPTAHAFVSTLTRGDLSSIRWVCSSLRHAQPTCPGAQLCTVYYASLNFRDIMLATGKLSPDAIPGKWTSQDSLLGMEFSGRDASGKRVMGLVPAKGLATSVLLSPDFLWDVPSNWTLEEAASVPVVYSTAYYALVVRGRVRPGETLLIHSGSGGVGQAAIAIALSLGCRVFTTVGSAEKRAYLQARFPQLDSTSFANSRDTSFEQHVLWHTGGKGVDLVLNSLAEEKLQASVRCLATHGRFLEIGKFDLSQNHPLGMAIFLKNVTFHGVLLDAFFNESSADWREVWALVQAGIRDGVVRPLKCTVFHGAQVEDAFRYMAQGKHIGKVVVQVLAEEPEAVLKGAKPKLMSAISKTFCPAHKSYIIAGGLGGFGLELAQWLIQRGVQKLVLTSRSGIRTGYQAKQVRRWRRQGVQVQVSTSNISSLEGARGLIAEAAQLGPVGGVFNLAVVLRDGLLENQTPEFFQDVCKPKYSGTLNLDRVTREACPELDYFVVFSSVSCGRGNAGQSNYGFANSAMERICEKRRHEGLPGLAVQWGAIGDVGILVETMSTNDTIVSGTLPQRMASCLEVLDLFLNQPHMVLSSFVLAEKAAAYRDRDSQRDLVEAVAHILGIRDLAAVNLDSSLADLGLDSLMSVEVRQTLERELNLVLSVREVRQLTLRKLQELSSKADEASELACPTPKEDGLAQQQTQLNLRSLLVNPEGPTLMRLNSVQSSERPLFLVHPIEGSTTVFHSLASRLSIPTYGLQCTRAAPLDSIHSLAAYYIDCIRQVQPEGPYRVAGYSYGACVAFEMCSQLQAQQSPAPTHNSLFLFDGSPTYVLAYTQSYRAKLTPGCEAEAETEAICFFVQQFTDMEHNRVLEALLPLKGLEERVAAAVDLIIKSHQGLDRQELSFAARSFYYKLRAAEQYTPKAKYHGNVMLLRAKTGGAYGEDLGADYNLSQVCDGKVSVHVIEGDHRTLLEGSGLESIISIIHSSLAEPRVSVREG
Broad substrate specificity ATP-binding cassette transporter ABCG2 (Homo sapiens), sequence (Q9UNQ0 whole entry, looked up): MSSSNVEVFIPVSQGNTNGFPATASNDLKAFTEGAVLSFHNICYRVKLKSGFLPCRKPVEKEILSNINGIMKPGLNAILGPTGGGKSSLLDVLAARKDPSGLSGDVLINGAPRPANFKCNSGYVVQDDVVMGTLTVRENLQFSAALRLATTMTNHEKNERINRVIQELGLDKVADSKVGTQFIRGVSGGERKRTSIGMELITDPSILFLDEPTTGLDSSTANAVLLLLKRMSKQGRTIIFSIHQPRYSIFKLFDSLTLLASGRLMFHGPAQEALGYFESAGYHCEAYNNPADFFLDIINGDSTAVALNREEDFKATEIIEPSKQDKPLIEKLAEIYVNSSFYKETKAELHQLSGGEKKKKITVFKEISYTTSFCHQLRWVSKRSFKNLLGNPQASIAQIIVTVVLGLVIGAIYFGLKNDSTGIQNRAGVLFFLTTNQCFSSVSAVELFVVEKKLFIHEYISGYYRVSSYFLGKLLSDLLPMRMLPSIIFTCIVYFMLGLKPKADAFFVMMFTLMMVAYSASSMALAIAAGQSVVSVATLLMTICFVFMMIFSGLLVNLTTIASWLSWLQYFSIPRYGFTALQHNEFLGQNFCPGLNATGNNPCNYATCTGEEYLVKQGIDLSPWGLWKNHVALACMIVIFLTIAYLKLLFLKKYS

Broadly, the AC50 is the midpoint of the concentration-response curve, whichever way the signal moves. For the compound `Cc1c(-c2cccnc2)c2ccccc2n1CCCCC(=O)O`, the AC50 is 7.25 µM (active) in assay [1] and 37.2 µM (active) in [8]. Also, the call in [2], in assay [3], in assay [4], in assay [5], in [6] and in assay [7] was inactive. Besides, the compound was called inactive in assay [9], in [10], in [11], in [12], in assay [13] and in [14]. The outcome in assay [15], in assay [16] and in assay [17] was inactive.

Consider `CCOC(=O)c1ccc(C2CCC(NC[C@H](O)COc3ccc(O)c(NS(C)(=O)=O)c3)CC2)cc1` (some centres not stated), for which the concentration at half-maximal activity (AC50) in assay [1] was 2.61 µM (active); in assay [8] it was 73.3 µM (active); in assay [12], 8.31 µM (active). For the same compound, the outcome in [18], in assay [2], in assay [3], in [4], in [5] and in [6] was inactive. Moreover, the compound was called inactive in [7], in assay [10], in assay [11], in assay [13], in [14] and in assay [15]. For the same compound, the compound was called inactive in assay [16] and in assay [17].

As for `CC(C)CCCCCCCOC(=O)CCCCC(=O)OCCCCCCCC(C)C`, the compound was classed as inactive in assay [18], in assay [2], in assay [3], in [4], in [5] and in assay [6]. The compound was called inactive in assay [7], in assay [9], in assay [10], in assay [11], in assay [12] and in [13]. Further, the compound was called inactive in assay [14], in [15], in assay [16], in [19] and in assay [17]. For the same compound, the AC50 in assay [8] is 50 µM (active).
